Among the test systems are SK-MEL-2 melanoma; EKVX NSCLC; SN12C renal; UO-31 renal; TK-10 renal; CAKI-1 renal; A498 renal; CCRF-CEM leukemia; MOLT-4 leukemia; SR leukemia; OVCAR-8 ovarian; OVCAR-5 ovarian; OVCAR-4 ovarian; SK-OV-3 ovarian; OVCAR-3 ovarian; HS 578T breast; NCI/ADR-RES ovarian; RPMI-8226 leukemia; IGROV1 ovarian; ACHN renal.
Holding throughout (experiment): NCI-60 one-dose screen, 48 h (100 = growth as untreated, 0 = no growth, -100 = all killed)
Common to all, as to conditions: 10 µM unless noted

The panel holds about 83,000 compounds, 20% with a hit somewhere; the sample as a whole holds those more often.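 Note: values are percent growth. 100 is the growth of untreated cells, values between 100 and 0 indicate rising inhibition; between -100 and 0 indicates cell death.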 Unmarked numbers belong to inactive results. Active and inactive are the calls of the source. How the source made its calls: active means growth percent below 10; inactive means the rest.

The values below come from PubChem BioAssay (NCI).

As to `COc1ccc(/C=C2/SC(=Nc3c(C)nn(-c4ccccc4)c3N)NC2=O)cc1`, the growth is 39.1% in the experiment on SK-MEL-2 melanoma; 69.3% in the experiment on EKVX NSCLC; 67.9% in the experiment with SN12C renal; 32.8% with UO-31 renal; 71.6% with TK-10 renal; 23% with CAKI-1 renal. Also, the growth in the experiment on A498 renal is -54.5% (active); in the experiment with CCRF-CEM leukemia, 33.2%; in the experiment on MOLT-4 leukemia it was 51.6%; with SR leukemia it was 14.9%; in the experiment with OVCAR-8 ovarian it was 70.2%; in the experiment on OVCAR-5 ovarian, 76.2%. The growth in the experiment on OVCAR-4 ovarian was 51.9%; in the experiment on SK-OV-3 ovarian, 54.2%; in the experiment with OVCAR-3 ovarian it was -28.9% (active); with HS 578T breast it was 31.7%; in the experiment with NCI/ADR-RES ovarian, 42%.

As to `C[C@]12CCC(=O)C=C1CC[C@H]1[C@@H]3C[C@@H](O)[C@](O)(C(=O)CO)[C@@]3(C)C[C@H](O)[C@@]12F`, the growth in the experiment with SK-MEL-2 melanoma was 109%; in the experiment with EKVX NSCLC it was 88.4%; in the experiment with SN12C renal, 82.9%; in the experiment on UO-31 renal it was 74.1%; with TK-10 renal, 104%; with CAKI-1 renal, 78.5%. Further, the growth in the experiment with A498 renal was 97.2%; with CCRF-CEM leukemia it was 97.1%; with MOLT-4 leukemia, 84.1%; in the experiment with SR leukemia, 96.3%; with RPMI-8226 leukemia, 67.1%; with OVCAR-8 ovarian, 92.8%. The growth was 95.7% with OVCAR-4 ovarian; 72.4% in the experiment on SK-OV-3 ovarian; 97.6% in the experiment on IGROV1 ovarian; 105% in the experiment with OVCAR-3 ovarian; 115% in the experiment on HS 578T breast; 95.4% in the experiment on NCI/ADR-RES ovarian.

As for `COc1ccc2c(c1)C(=Nc1cc(OC)c(OC)c(OC)c1)C(=O)N2`, the growth is 76.8% with SK-MEL-2 melanoma; 97% in the experiment on EKVX NSCLC; 97.3% in the experiment on SN12C renal; 46.9% in the experiment on UO-31 renal; 136% in the experiment with TK-10 renal; 88.5% in the experiment on ACHN renal. Moreover, the growth in the experiment with CAKI-1 renal was 122%; in the experiment with CCRF-CEM leukemia, 81.1%; with MOLT-4 leukemia, 104%; in the experiment with SR leukemia, 75.4%; with RPMI-8226 leukemia, 65.9%; with OVCAR-8 ovarian, 105%. Further, the growth in the experiment with OVCAR-5 ovarian was 99.5%; in the experiment with OVCAR-4 ovarian it was 111%; with SK-OV-3 ovarian, 97.4%; with IGROV1 ovarian, 94.1%; in the experiment on OVCAR-3 ovarian it was 72.4%; in the experiment with NCI/ADR-RES ovarian it was 103%.

As to `c1ccc2nc(N/N=C3\CCCCC3C3CCCCC3)ccc2c1` (stereo not drawn), the growth in the experiment with SK-MEL-2 melanoma was 34.6%; with EKVX NSCLC it was 33.5%; with SN12C renal, 59.4%; in the experiment on UO-31 renal it was 60.9%; in the experiment with TK-10 renal it was 72.8%; in the experiment with ACHN renal, 44.5%. In addition, the growth is 43.4% with CAKI-1 renal; 7.99% (active) in the experiment with CCRF-CEM leukemia; 6.97% (active) with MOLT-4 leukemia; -17.5% (active) in the experiment with SR leukemia; -18.8% (active) in the experiment on RPMI-8226 leukemia; 83.6% with OVCAR-8 ovarian. The growth with OVCAR-5 ovarian was 58%; with OVCAR-4 ovarian it was 51.1%; in the experiment with SK-OV-3 ovarian, 88.6%; with IGROV1 ovarian, 44.4%; in the experiment on OVCAR-3 ovarian, 33.2%; in the experiment on NCI/ADR-RES ovarian, 57.2%.

As for `Cc1ccc(C(=O)Cc2ccccc2)c(O)c1`, the growth in the experiment on SK-MEL-2 melanoma was 101%; in the experiment with EKVX NSCLC, 99.4%; in the experiment on SN12C renal, 94.8%; in the experiment on UO-31 renal, 86.4%; in the experiment on TK-10 renal it was 104%; in the experiment on CAKI-1 renal it was 95%. Moreover, the growth was 79.3% with A498 renal; 112% in the experiment on CCRF-CEM leukemia; 92.3% in the experiment with MOLT-4 leukemia; 83% in the experiment with SR leukemia; 115% with RPMI-8226 leukemia; 104% with OVCAR-8 ovarian. The growth is 99.1% in the experiment with OVCAR-5 ovarian; 107% with OVCAR-4 ovarian; 127% with SK-OV-3 ovarian; 107% with IGROV1 ovarian; 110% with OVCAR-3 ovarian; 107% in the experiment with HS 578T breast. The growth in the experiment with NCI/ADR-RES ovarian is 108%.

For `O=C(Oc1cccc2ccccc12)c1ccccc1C(=O)c1ccccc1`, the growth with SK-MEL-2 melanoma was 97.1%; with EKVX NSCLC, 80%; in the experiment on SN12C renal it was 101%; in the experiment on UO-31 renal it was 60.8%; with TK-10 renal it was 129%; with CAKI-1 renal it was 88.1%. Moreover, the growth with A498 renal was 70.8%; with CCRF-CEM leukemia, 16%; in the experiment with MOLT-4 leukemia, 14.8%; in the experiment with SR leukemia it was 3.67% (active); in the experiment with OVCAR-8 ovarian it was 91.7%; in the experiment on OVCAR-5 ovarian it was 102%. The growth in the experiment with HS 578T breast was 93.5%; in the experiment on NCI/ADR-RES ovarian, 90.4%.

As to `CC(=O)O[C@H]1CC[C@@]2(C)C(=CC[C@@H]3[C@@H]2CC[C@]2(C)C(c4cccnc4)=CC[C@@H]32)C1`, the growth in the experiment on SK-MEL-2 melanoma is 23.6%; in the experiment with EKVX NSCLC it was 49.5%; in the experiment on SN12C renal, 96.7%; in the experiment on UO-31 renal it was 33.5%; in the experiment on TK-10 renal, 90.8%; in the experiment on ACHN renal, 44.7%. The growth with A498 renal is 91.5%; with CCRF-CEM leukemia it was 48.3%; with MOLT-4 leukemia, 46%; in the experiment with SR leukemia, 30.8%; with OVCAR-5 ovarian, 95.6%; in the experiment on OVCAR-4 ovarian, 47.2%. Moreover, the growth is 76.7% in the experiment with SK-OV-3 ovarian; 62.6% in the experiment on IGROV1 ovarian; 70.3% in the experiment with OVCAR-3 ovarian; -7.37% (active) in the experiment with HS 578T breast; 45.4% in the experiment with NCI/ADR-RES ovarian.

Turning to `O=C(Nc1ccccc1)c1cc(-n2cnc([N+](=O)[O-])c2)cc(-n2cnc([N+](=O)[O-])c2)n1`, the growth with SK-MEL-2 melanoma was 103%; in the experiment with EKVX NSCLC, 107%; in the experiment on SN12C renal, 103%; in the experiment with UO-31 renal, 92.3%; in the experiment on TK-10 renal, 112%; with ACHN renal it was 100%. Besides, the growth with A498 renal was 114%; in the experiment with CCRF-CEM leukemia, 89.3%; in the experiment with MOLT-4 leukemia it was 94.2%; in the experiment with SR leukemia, 84.2%; in the experiment on RPMI-8226 leukemia, 86.1%; in the experiment on OVCAR-8 ovarian, 92.7%. The growth was 109% with OVCAR-5 ovarian; 100% in the experiment with OVCAR-4 ovarian; 104% in the experiment with SK-OV-3 ovarian; 126% in the experiment on IGROV1 ovarian; 105% in the experiment on OVCAR-3 ovarian; 96.7% with HS 578T breast. Also, the growth in the experiment with NCI/ADR-RES ovarian is 111%.

Consider `N#Cc1ccc(-c2csc(Nc3ccc4nc5n(c(=O)c4c3)CCC5)n2)cc1`, for which the growth was 95.4% in the experiment with SK-MEL-2 melanoma; 99% with EKVX NSCLC; 104% in the experiment on SN12C renal; 100% in the experiment with UO-31 renal; 110% in the experiment with TK-10 renal; 108% in the experiment with ACHN renal. The growth was 102% with CAKI-1 renal; 51.8% in the experiment on CCRF-CEM leukemia; 92.8% with MOLT-4 leukemia; 93.6% in the experiment on SR leukemia; 109% with RPMI-8226 leukemia; 106% in the experiment on OVCAR-8 ovarian. Besides, the growth was 103% in the experiment with OVCAR-5 ovarian; 109% in the experiment on OVCAR-4 ovarian; 176% in the experiment on SK-OV-3 ovarian; 107% in the experiment with IGROV1 ovarian; 115% with HS 578T breast; 105% in the experiment with NCI/ADR-RES ovarian.
